About 79,000 compounds went through this panel and 15% of them were active in at least one assay; those are over-represented in the sample as a whole. No stated cut-off is given here; in the data, active means growth inhibition above about 70%; inactive means the rest.
How the values were obtained:
[1] = NCI Yeast Anticancer Drug Screen. Data for the rad50 strain (AID 155);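 further: 0% = growth of vehicle-only cultures of the same strain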; settings: S. cerevisiae rad50 strain growth inhibition; at 50.0 µM; stronger effect = higher value
In short: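 A DNA repair-deficient yeast mutant serves as the test organism; compound-induced growth inhibition is calculated against vehicle-treated cells.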

[2] = NCI Yeast Anticancer Drug Screen. Data for the mec2-1 strain (AID 157); settings: S. cerevisiae mec2-1 strain, at 50.0 µM, stronger effect = higher value
In short: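 Strain: mec2-1 (DNA repair/cell cycle alteration). Compound exposure, then growth measured; inhibition expressed relative to vehicle.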

[3] = NCI Yeast Anticancer Drug Screen. Data for the sgs1 mgt1 strain (AID 161);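 further: 0% = growth of cultures given vehicle only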; settings: S. cerevisiae sgs1 mgt1 strain, at 50.0 µM, stronger effect = higher value
In short: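 Inhibition of yeast growth, normalised to vehicle-treated controls, is reported for a strain bearing genetic alterations in DNA damage repair.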

[4] = NCI Yeast Anticancer Drug Screen. Data for the cln2 rad14 strain (AID 165);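 further: 0% = growth equal to vehicle treated cultures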; settings: S. cerevisiae cln2 rad14 strain, at 50.0 µM, stronger effect = higher value
In short: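 Compounds are applied to the cln2 rad14 yeast strain, and growth is then compared with that of vehicle-treated cultures to give inhibition.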

[5] = NCI Yeast Anticancer Drug Screen. Data for the bub3 strain (AID 167); settings: S. cerevisiae bub3 mutant strain, at 50.0 µM, stronger effect = higher value
In short: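 Inhibition values come from growth of compound-treated mutant yeast normalised to vehicle-treated controls.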

[6] = NCI Yeast Anticancer Drug Screen. Data for the mlh1 rad18 strain (AID 175); settings: S. cerevisiae mlh1 rad18 strain growth inhibition; at 50.0 µM; stronger effect = higher value
In short: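 Read-out is yeast growth inhibition, calculated against vehicle-only controls. The compound was applied to a strain engineered with DNA damage repair alterations.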

Measured: growth inhibition

CSS(=O)(=O)C(c1ccccc1)c1ccccc1
inactive: [1] -14.6% | [2] 2.55% | [3] -2.1% | [4] -2.45% | [5] 60.2% | [6] -14.8%

CC1(C)COC(C2(C)C(=O)C=C(c3ccccc3)c3ccccc32)=N1 (stereo not drawn)
inactive: [1] 25.3% | [2] -11.8% | [3] 29.8% | [4] 12.8% | [5] 3.9% | [6] 11.8%

CC(C)=NOC(CCOC(=O)c1ccccc1)COC(=O)c1ccccc1 (stereo not drawn)
inactive: [1] -13.6% | [2] 0.1% | [3] -1.35% | [4] -10.4% | [5] -11.8% | [6] 7.75%

CCCCC1=CC1(C#N)[N+](=O)[O-] (stereo not drawn)
inactive: [1] 33.4% | [2] 11.5% | [3] 20.5% | [4] 21.6% | [5] 17.3% | [6] 27.8%

CC(C)(C)c1ccc(OCCOCCOc2ccc(C(C)(C)C)cc2S(N)(=O)=O)c(S(N)(=O)=O)c1
inactive: [1] 0.35% | [2] -23.3% | [3] -19.8% | [4] 9.7% | [5] -3.5% | [6] -6.35%

CCOC(=O)C(C)(C(=O)OCC)n1cnc2c1c(=O)n(C)c(=O)n2C
inactive: [1] 8.05% | [2] -7.6% | [3] -12.6% | [4] 9.8% | [5] 10.8% | [6] 4.8%

Cc1cc(N2CCCCC2)nc2ccc(Cc3ccc4nc(N5CCCCC5)cc(C)c4c3)cc12
inactive: [1] 48.7% | [2] -7.05% | [3] -27.9% | [4] -16.4% | [5] -47.4% | [6] 27.5%

O=C1N(Cl)C2C(N1Cl)N(Cl)C(=O)N2Cl (stereo not drawn)
inactive: [1] 5.35% | [2] -9.55% | [3] -18.4% | [4] -2.9% | [5] 2.95% | [6] -12.6%

CN(C(=O)C(Cl)Cl)c1ccc(-c2csc(Cc3ccccc3)n2)cc1
inactive: [1] 38.7% | [2] 6.3% | [3] 1.05% | [4] 7.05% | [5] 34.8% | [6] 28.2%

CC(=O)CC(=O)CCC(=O)O
inactive: [1] 30.9% | [2] -20.2% | [3] -0.25% | [4] 7.1% | [5] 13.9% | [6] 32.8%

COC(=O)c1ccc(C(=O)OC)c2nc3cc(C)c(C)cc3nc12
inactive: [1] -0.7% | [2] 20.7% | [3] 0.1% | [4] -7.1% | [5] 5.35% | [6] 12%

COC(=O)C1CC(OC(C)=O)C2OC(C)(C)OC2C1OC(C)=O (stereo not drawn)
inactive: [1] 7.5% | [2] 1.55% | [3] -3.15% | [4] 0.55% | [5] 8.55% | [6] -3%

Nc1cccc(C(F)(F)F)c1
inactive: [1] -20.8% | [2] 0.25% | [3] -16.3% | [4] -58.5% | [5] 18.4% | [6] -0.05%

O=C1OC(C(O)CO)C(C(O)CO)OC1=O (stereo not drawn)
inactive: [1] -9.3% | [2] -15.6% | [3] -39.5% | [4] -7.35% | [5] -12.3% | [6] 1.6%

CC1(C)Cc2cccc(OC(=O)NO)c2O1
inactive: [1] -0.65% | [2] 24.4% | [3] 0.45% | [4] -37.8% | [5] -3.1% | [6] 9%

CC(=O)Oc1c(C(C)C)cccc1C(C)(C)C
inactive: [1] -10.8% | [2] -9.95% | [3] -1.1% | [4] -14.1% | [5] -34.1% | [6] -13.5%

COc1ccc(NC(=O)c2cccc([N+](=O)[O-])c2)cc1
inactive: [1] 8.1% | [2] 23.1% | [3] 24.6% | [4] 1.8% | [5] 4.1% | [6] 5.8%

COc1ccc(/C=N/NC(=O)NCCNCCO)cc1
inactive: [1] -16.6% | [2] -31.8% | [3] -32.8% | [4] -13.7% | [5] -39.5% | [6] -17.2%

CCOc1ccccc1/C=C/C(=O)O
inactive: [1] 4.6% | [2] -9.7% | [3] -11.8% | [4] -19% | [5] -22.1% | [6] -21.4%

CN(C)Cc1cccc(C(F)(F)F)c1C(O)c1ccccc1 (stereo not drawn)
inactive: [1] 7.75% | [2] -10.2% | [3] -5.3% | [4] 3.9% | [5] 7.7% | [6] -14.7%

O=S1(=O)Cc2ccccc2O1
inactive: [1] 4.25% | [2] 5.2% | [3] 28.6% | [4] -3.2% | [5] -19% | [6] 33%

CC([N+](=O)[O-])S(=O)(=O)c1ccccc1 (stereo not drawn)
inactive: [1] 3.55% | [2] -20.1% | [3] -10.4% | [4] -7.45% | [5] -2.95% | [6] 5.5%

CC[N+](C)(CC)C(Cc1ccccc1)c1ccccc1 (stereo not drawn)
inactive: [1] 1% | [2] 8.8% | [3] 24.6% | [4] 23% | [5] -5.8% | [6] 4.3%

CCCCCCC(/C=C/c1ccc(Cl)c(Cl)c1)=N\Nc1ccccc1
inactive: [1] 3.55% | [2] -15.9% | [3] 14.8% | [4] -19.7% | [5] -4.3% | [6] -12.3%

CNCCSSCCN
inactive: [1] -10.2% | [2] -0.95% | [3] -6.3% | [4] -18.8% | [5] 2.6% | [6] 0.95%

C=C(C)CN(Cc1ccccc1)C1CCCCCCC1
inactive: [1] -7.55% | [2] -11.3% | [3] -14.8% | [4] -5.75% | [5] 1.35% | [6] -17.6%

CCc1c(Cc2[nH]c(C=O)c(C)c2CC)[nH]c(C=O)c1C
inactive: [1] 6.85% | [2] -11.9% | [3] 11.2% | [4] -1.05% | [5] 5.45% | [6] 3.8%

CCN(CC)CCn1c2ccccc2c(=O)c2c(O)ccc(O)c21
inactive: [1] 14.8% | [2] -1.3% | [3] 3.35% | [4] 4.45% | [5] 6.95% | [6] -0.55%

CO[C@H](C)[C@@](O)(C(=O)OCC1=CCN2CCC[C@@H]12)C(C)C
inactive: [1] -2.3% | [2] -9.4% | [3] 32.4% | [4] 8.65% | [5] 4.5% | [6] 16.3%

O=C(O)c1ccc(O)cc1
inactive: [1] 14.3% | [2] 44.7% | [3] -0.9% | [4] 2.45% | [5] 1.7% | [6] 21.9%

O=c1[nH]n(CCc2ccccc2CCl)c2ccc([N+](=O)[O-])cc12
inactive: [1] 26% | [2] 14.6% | [3] 16.4% | [4] 9.45% | [5] 38.7% | [6] -10.6%

CCOC(=O)c1nc2ccc(C(F)(F)F)cc2nc1NCc1ccc(OC)cc1
inactive: [1] 4.6% | [2] 9.8% | [3] -1.15% | [4] 17.2% | [5] 5.15% | [6] -15.7%

O=C(O)CNC(=O)OCc1ccccc1
inactive: [1] -35.9% | [2] -16.4% | [3] -35.5% | [4] -45.8% | [5] 1.55% | [6] -19.4%

O=C(NNC(=O)c1ccc2ccccc2c1)c1ccc(F)cc1
inactive: [1] 4.05% | [2] 0.9% | [3] 3.8% | [4] 3.05% | [5] 10.2% | [6] 10.2%

c1cc2c3c(cccc3c1)N1C(=N2)Sc2nc3ccccc3nc21
inactive: [1] 3.15% | [2] 13.5% | [3] -9.8% | [4] -5.2% | [5] 13.6% | [6] -3%

CC(=O)c1ccc(NC(N)=O)cc1
inactive: [1] 2.15% | [2] -10.4% | [3] 5.3% | [4] -8.1% | [5] -7.15% | [6] -12.5%

O=C(C(=O)c1ccco1)c1ccco1
inactive: [1] 64.1% | [2] -0.45% | [3] 34.1% | [4] -24.6% | [5] 21.1% | [6] 35%

c1ccc(C2=NCC(c3ccccc3)(C3(c4ccccc4)SCCCS3)O2)cc1 (stereo not drawn)
inactive: [1] 30.8% | [2] 5.15% | [3] 12.7% | [4] -13.8% | [5] -3.35% | [6] 6.55%
